Data reported in PubChem BioAssay (EPA / NIEHS).
Records with an inconclusive call do not appear. Activity calls are given as the source filed them. Rule for the calls: active = hit-call score of the fitted dose curve at least 0.9, where 1 is the maximum; inconclusive = response in the unintended direction; inactive = score below 0.9.

experiment: ACEA_AR_agonist_AUC_viability: ACEA Biosciences xCELLigence Real-Time Cell Analysis on Androgen Receptor Agonism for Viability (AID 2283775);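 for AC50: viability read 80 hours after compound addition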
Procedure: ACEA_AR_agonist is a cell-based, single-readout assay that uses 22Rv1, a human prostate cancer cell line, with measurements taken at 80 hours after chemical dosing in a 384-well plate, although TO5 and TO6 (mc0.srcf) used a 96-well plate. Differences in plate size can be ignored given data normalization.ACEA_AR_80hr is one of two assay component(s) measured or calculated from the ACEA_AR assay. It is designed to make measurements of real-time cell-growth kinetics, a form of growth reporter, as detected with electrical impedance signals by Real-Time Cell Electrode Sensor (RT-CES) technology.Data from the assay component ACEA_AR_AUC_viability was analyzed in the positive analysis fitting direction relative to DMSO as the negative control and baseline of activity. Using a type of growth reporter, loss-of-signal activity can be used to understand changes in the viability. Furthermore, this assay endpoint can be referred to as a secondary readout, because this assay has produced multiple assay endpoints where this one serves a viability function. To generalize the intended target to other relatable targets, this assay endpoint is annotated to the cell cycle intended target family, where the subfamily is cytotoxicity.
The xCELLigence system Multi-E-Plate stations were used to measure the time-dependent response to chemicals. Each compound was tested in an eight-point, 1:4 serial dilution series starting at a maximum final concentration of 100 uM. A maximum starting concentration of 0.5% DMSO was present in the 100 uM chemical samples and was diluted along with the test article dilution series. The screen was performed in biological duplicate using two separate, 96-well, E-Plates 96 for each dilution series (n = 2). Positive controls (MG132 and testosterone) and a negative control (assay media) were tested in quadruplicate on each testing plate. Then, 0.5% and 0.125% DMSO were tested in duplicates in each plate to serve as solvent controls for the 2 highest concentrations of testing compounds: 100 uM and 25 uM. Reference compounds were tested with 8 concentrations with 1:5 serial dilutions. All screening was carried out by ACEA Biosciences, Inc. (San Diego, CA). 22Rv1 cells purchased from ATCC were maintained in media supplemented with 10% fetal bovine serum (FBS). Before screening, 22Rv1 cells were preconditioned in assay medium. Cells were then detached and seeded in E-Plates 96 in assay medium. After overnight monitoring of growth once every hour, compounds were added to […] cells and remained in the medium until the end of the experiment. Cellular responses were then recorded once every 5 min for the first 5 h, and once every hour for an additional 100 h.

Row | SMILES | outcome | AC50
1 | CC(C)N(c1ccccc1)C(C)C | inactive | –
2 | O=C(c1ccc(OCCN2CCCCC2)cc1)c1c(-c2ccc(O)cc2)sc2cc(O)ccc12 | – | 50 µM (active)
3 | COC(=O)c1ccc(C(=O)OC)cc1 | inactive | –
4 | COc1ccc(OC)cc1 | inactive | –
5 | O=C(O)C1=NN(c2ccc(S(=O)(=O)O)cc2)C(=O)C1 | – | 8.67 µM (active)
6 | CCCCCCOc1ccc(O)cc1 | – | 10.9 µM (active)
7 | CC1=CCC(=C(C)C)CC1 | inactive | –
8 | OC[C@H]1O[C@@H](O[C@H]2[C@H](O)[C@@H](O)[C@H](O)O[C@@H]2CO)[C@H](O)[C@@H](O)[C@H]1O | – | 0.603 µM (active)
9 | NCCN1CCNCC1 | inactive | –
10 | CC(CCO)CC(C)(C)C (stereo not given) | inactive | –
11 | CC(=O)c1ccc2ccccc2c1 | inactive | –
12 | CC(=O)Oc1c(C)c(C)c2c(c1C)CC[C@@](C)(CCC[C@H](C)CCC[C@H](C)CCCC(C)C)O2 | inactive | –
13 | CCC(C)C1CCCCC1=O (stereo not given) | inactive | –
14 | C=CC(C)CCCC(C)(C)O (stereo not given) | inactive | –
15 | c1ccc(OCCOc2ccccc2)cc1 | inactive | –
16 | CCCCCCCCOC(=O)c1ccc(O)cc1 | inactive | –
17 | COc1cc(OC)c2ccc(=O)oc2c1 | – | 0.94 µM (active)
18 | CN(C)C | inactive | –
19 | CCCCCCCCCCOC(=O)c1ccccc1C(=O)OCCCCCCCC | inactive | –
20 | CCCCOCCOCCOCCO | inactive | –

Row | SMILES | outcome | AC50
21 | [Na+] | inactive | –
22 | CC(C)(CO)CO | inactive | –
23 | C=CCCCCCCCCC(=O)OCC | inactive | –
24 | O=C1OC2(c3ccc(O)cc3Oc3cc(O)ccc32)c2ccccc21 | inactive | –
25 | NC(N)=S | inactive | –
26 | C1=COCCC1 | inactive | –
27 | CC12CCC(C1)C(C)(C)C2O (stereo not given) | inactive | –
28 | CCCCCCCCCO | inactive | –
29 | CC(=O)c1ccc(O)cc1 | inactive | –
30 | COC(=O)C(C)Oc1ccc(Oc2ncc(C(F)(F)F)cc2Cl)cc1 (stereo not given) | inactive | –
31 | CCCCN(CCCC)CCCCCCN(CCCC)CCCC | inactive | –
32 | CCC(C)(CCCC(C)C)OC(C)=O (stereo not given) | inactive | –
33 | CC(C)(C)c1ccc(S)cc1 | inactive | –
34 | c1ccc2scnc2c1 | inactive | –
35 | CC(O)CN (stereo not given) | inactive | –
36 | O=c1cc(-c2ccc(O)cc2)oc2cc(O)cc(O)c12 | – | 12.7 µM (active)
37 | CCCCCCCCOC(C)=O | inactive | –
38 | COc1ccc2[nH]cc(CCNC(C)=O)c2c1 | inactive | –
39 | O=Cc1ccccc1O | inactive | –
40 | CCc1cccc(O)c1 | inactive | –
